For this assay, the target named is Peroxisome proliferator-activated receptor gamma (Homo sapiens) (UniProt P37231). Put plainly: PPARg partial agonist activation, primary screen, cell-based, luciferase reporter, luminescence (AID 504452).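 Also: Cos-1 cells carrying PPARgamma and a response element luciferase reporter.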 The following applies: at 5 µM, stronger effect = higher value; activation (% of full agonist control): measured here: relative to full agonist control.

Active and inactive are the calls of the source. Rule as the data show it: active = activation above about 85%; inactive = the rest.

Sequence of Peroxisome proliferator-activated receptor gamma (Homo sapiens) (P37231 whole entry, looked up): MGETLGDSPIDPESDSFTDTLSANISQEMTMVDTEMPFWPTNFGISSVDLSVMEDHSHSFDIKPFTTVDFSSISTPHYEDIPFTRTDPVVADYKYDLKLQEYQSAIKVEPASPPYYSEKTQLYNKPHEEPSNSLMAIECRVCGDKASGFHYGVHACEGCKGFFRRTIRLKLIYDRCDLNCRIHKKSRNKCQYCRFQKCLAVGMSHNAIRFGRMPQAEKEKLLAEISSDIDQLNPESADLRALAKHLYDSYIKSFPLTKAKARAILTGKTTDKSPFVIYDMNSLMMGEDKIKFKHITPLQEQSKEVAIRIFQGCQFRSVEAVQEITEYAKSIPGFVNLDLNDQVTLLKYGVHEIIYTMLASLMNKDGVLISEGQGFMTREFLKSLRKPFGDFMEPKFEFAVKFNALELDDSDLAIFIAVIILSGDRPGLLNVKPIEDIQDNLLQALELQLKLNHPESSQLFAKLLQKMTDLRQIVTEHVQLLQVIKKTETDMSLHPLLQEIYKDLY

For `Nc1ccc(-n2c(N)c(C(=O)NCc3ccc4c(c3)OCO4)c3nc4ccccc4nc32)cc1`, the activation (% of full agonist control) was 26.3% and the activation (% of partial agonist control) was 58.3% (inactive).
`CCOC(=O)c1c(C)[nH]c(C(=O)Cn2c(=O)c3c(ncn3CC)n(Cc3ccccc3)c2=O)c1C`: the activation (% of full agonist control) is 29.8% and the activation (% of partial agonist control) was 66% (inactive).
`COc1ccc(O)c(C(=O)c2cc(C#N)c(=O)n(-c3ccc(Cl)cc3)c2)c1`: the activation (% of full agonist control) is 40% and the activation (% of partial agonist control) was 88.5% (active).
For `O=C(NC(Cc1ccccc1)C(=O)O)/C(=C/c1cccc([N+](=O)[O-])c1)NC(=O)c1ccco1` (stereo not drawn), in that order: 41.5% and 91.8% (active).
In the case of `COc1ccc(N2C(=O)C(=O)/C(=C(/O)c3ccc(C)cc3)C2c2cccnc2)cc1` (stereo not drawn), the activation (% of full agonist control) worked out at 28.8% and the activation (% of partial agonist control) was 63.8% (inactive).
For `Cc1cc(C)c2nc(N3C(=O)C(O)=C(C(=O)c4ccco4)C3c3ccco3)sc2c1` (stereo not drawn) the same measures were 32.9% and 72.7% (inactive).
With `Cc1cccn2c(CN3CCNC(=O)CC3)c(C(=O)N(C)CCc3ccccc3)nc12`, the activation (% of full agonist control) was found to be 36.3% and the activation (% of partial agonist control) is 80.3% (inactive).
For `O=C(Nc1cc(F)ccc1F)C1CCCN(c2ncnc3c2nc2n3CCCCC2)C1` (stereo not drawn) the same measures were 32.1% and 71% (inactive).
For `O=C(CSc1nc(=O)n(CCN2CCOCC2)c2c1CCCC2)Nc1cccc([N+](=O)[O-])c1` the same measures were 47.7% and 106% (active).
For `COc1ccccc1-n1cc(C(=O)c2cc(Cl)ccc2O)cc(C#N)c1=O`, the activation (% of full agonist control) was 44.9% and the activation (% of partial agonist control) is 99.4% (active).
As for `CCN(C(=O)CSc1nnc(-c2ccc(F)cc2)c2ccccc12)C1CCS(=O)(=O)C1` (stereo not drawn), the activation (% of full agonist control) came to 34.5% and the activation (% of partial agonist control) is 76.4% (inactive).
For `Cc1ccc2nc(N3C(=O)C(O)=C(C(=O)c4ccc(C)o4)C3c3ccco3)sc2c1` (stereo not drawn), in that order: 45.8% and 101% (active).
As for `O=C(NC(Cc1ccccc1)C(=O)O)/C(=C/c1ccc(Cl)cc1)NC(=O)c1ccco1` (stereo not drawn), the activation (% of full agonist control) amounted to 24.4% and the activation (% of partial agonist control) was 54% (inactive).
In the case of `CCOc1cc(N2CCOCC2)c(OCC)cc1NC(=O)c1ccc2ccccc2n1`, the activation (% of full agonist control) amounted to 46.5% and the activation (% of partial agonist control) is 103% (active).
For `O=C(NCCCn1ccnc1)C(=O)NCC(c1cccnc1)N1CCN(c2ccc(F)cc2)CC1` (stereo not drawn), in that order: 31.2% and 69% (inactive).
For `O=C(c1nc2ccccn2c1CN1CCCC(O)C1)N1CCN(C2CCCCC2)CC1` (stereo not drawn) the same measures were 46.4% and 103% (active).
For `O=C(CNC(=O)c1nc[nH]c1C(=O)N1CCc2ccccc2C1)OCc1ccccc1`, in that order: 40.3% and 89.3% (active).
As to `Cc1ccc(C)c(S(=O)(=O)NCC(c2ccco2)N2CCc3ccccc3C2)c1` (stereo not drawn), the activation (% of full agonist control) was 29% and the activation (% of partial agonist control) was 64.3% (inactive).
For `S=C(NCCc1ccccc1)N1CCn2cccc2C1c1ccncc1` (stereo not drawn) the same measures were 44.2% and 97.9% (active).
Turning to `Cn1nc(-c2ccccc2)c(CO)c1Oc1cccc(C(F)(F)F)c1`, the activation (% of full agonist control) was determined as 30.3% and the activation (% of partial agonist control) was 67% (inactive).
As for `CCOc1cccc(/C(O)=C2/C(=O)C(=O)N(Cc3cccnc3)C2c2ccco2)c1` (stereo not drawn), the activation (% of full agonist control) was 30.8% and the activation (% of partial agonist control) was 68.2% (inactive).
For `CCn1cnc2c1c(=O)n(Cc1cccc([N+](=O)[O-])c1)c(=O)n2Cc1ccccc1`, in that order: 64.1% and 142% (active).
For `O=C(CSc1nc(=O)n(CCCN2CCOCC2)c2c1CCC2)Nc1cccc(F)c1`, in that order: 40.3% and 89.3% (active).
For `O=C(Nc1ccccc1Cl)C(=O)c1cn(CC(=O)N2CCOCC2)c2ccccc12` the same measures were 50.5% and 112% (active).
With `Cc1ccc(-c2nnc(Nc3ccc(O)cc3)c3ccccc23)cc1S(=O)(=O)NCCO`, the activation (% of full agonist control) came out at 41.1% and the activation (% of partial agonist control) was 91% (active).
On to `O=C(O)CCC(=O)N1CCc2cc(S(=O)(=O)NCCc3ccc(Cl)cc3)ccc21`, for which the activation (% of full agonist control) amounted to 35.9% and the activation (% of partial agonist control) is 79.6% (inactive).
For `Nc1ccccc1SC1CC(=O)N(c2ccc3c(c2)OCO3)C1=O` (stereo not drawn), in that order: 34.5% and 76.4% (inactive).
`CC(Oc1ccc(F)cc1)C(=O)Nc1cc(S(=O)(=O)N2CCCCC2)ccc1N1CCOCC1` (stereo not drawn): the activation (% of full agonist control) is 31.1% and the activation (% of partial agonist control) is 68.8% (inactive).
For `O=C(CC1C(=O)Nc2ccccc2N1CC(=O)N1CCCC1)Nc1ccc(Br)cc1` (stereo not drawn), in that order: 37% and 81.9% (inactive).
For `O=C(O)c1ccc(N2C(=O)CC(SC(=Nc3ccccc3)Nc3ccccc3)C2=O)cc1` (stereo not drawn), in that order: 38.3% and 84.7% (inactive).
For `CN(CCNC(=O)C1CCCN(c2ncnc3c2nc2n3CCCCC2)C1)Cc1ccccc1` (stereo not drawn), in that order: 49% and 109% (active).
Regarding `CC(=O)N/C(=C\c1ccc2c(c1)OCO2)C(=O)NC(C(=O)O)c1ccccc1` (stereo not drawn), the activation (% of full agonist control) amounted to 27.7% and the activation (% of partial agonist control) was 61.4% (inactive).
Regarding `COc1ccc(-c2cc(C(=O)NC(C)c3ccccn3)c3ccccc3n2)cc1OC` (stereo not drawn), the activation (% of full agonist control) turned out to be 40.7% and the activation (% of partial agonist control) was 90.2% (active).
For `CC(=O)N1CCN(C(=O)c2ccccc2NS(=O)(=O)c2ccc(F)cc2)CC1` the same measures were 30.5% and 67.6% (inactive).

The record behind these values is PubChem BioAssay AID504452 (The Scripps Research Institute Molecular Screening Center, 2011).
